Each structure is given as a SMILES string. Results with a measured potency or affinity are listed apart. Calls of active or inactive are those of the source. No rule for the calls is given here.

A short description of this experiment: toxicity toward cultured mammalian cells – cell-based, plate reader, cherry-pick samples, cytotoxicity control, dose response (AID 504397). The conditions noted are these: plate reader viability; series mostly up to 35 µM.
As to `Nc1nonc1-n1nnc(C(=O)N/N=C/c2ccoc2)c1CSc1ccccc1`, the result was inactive.
The value for `CCOC(=O)[C@@H]1[C@H]2COc3ccc(Br)cc3[C@@H]2N2C(=O)N(c3cccc(Cl)c3)C(=O)[C@]12C` was “inactive”; that for `O=C(c1cnc2n(c1=O)CCS2)N1CCN(C(c2ccccc2)c2ccc(Cl)cc2)CC1` (stereo unspecified) was “inactive”.
The value for `CN(C)CCN(C(=O)c1ccc2ccccc2c1)c1nc2ccc(Br)cc2s1` was “inactive”; that for `CS(=O)(=O)Cc1ccc(C(=O)N(CCc2ccccc2)Cc2ccccc2)cc1` was “inactive”; that for `O=[N+]([O-])c1ccc(-c2cnc(SC(c3ccccc3)c3ccccc3)[nH]2)cc1` was “inactive”.
The value for `COc1ccc(CN2CCN(C(c3ccc(F)cc3)c3ccc(F)cc3)CC2)c(OC)c1OC` was “inactive”; that for `CS(=O)(=O)Nc1ccccc1C(=O)NC1CC2CCC1C2` (stereo unspecified) was “inactive”; that for `Nc1nonc1-n1nnc(C(=O)N/N=C/c2cccc(Cl)c2)c1CSc1ccc(Cl)cc1` was “inactive”.
In the case of `COC(=O)C1CCCN1S(=O)(=O)c1ccc2ccccc2c1` (stereo unspecified), the outcome was inactive.
The value for `CCn1nnnc1SCC(=O)Nc1nc(C)c(C)s1` was “inactive”; that for `CCOC(=O)c1cc(-c2ccccc2)sc1NC(=O)C(C)Sc1nnnn1C` (stereo unspecified) was “inactive”; that for `Cc1ccc(/C=N/NC(=O)c2nnn(-c3nonc3N)c2C(C)C)o1` was “inactive”.
The entry for `Cc1cccc(Nc2ccccc2C(=O)OCC(=O)N(C)C2CCS(=O)(=O)C2)c1C` (stereo unspecified) is “inactive”.
The entry for `Cc1ccccc1NS(=O)(=O)c1ccc(C(=O)NCC(c2ccccc2)N(C)C)cc1` (stereo unspecified) is “inactive”; for `CN(C)CCN(C(=O)c1ccc2ccccc2c1)c1nc2ccc(F)cc2s1` it is “inactive”.

The values above are taken from PubChem BioAssay AID504397 (Broad Institute, 2011).
